Source: the supplement of paper PMC8728848
The sample as a whole holds a higher share of the strongest signals than the screen did.

How the values were obtained:
Test in all cases: glycan array binding signal (z-score within array); higher = stronger binding
Details in all cases: glycan notation: IUPAC condensed, linker removed
[1] = target: Gal6S(b1-4)GlcNAc
Summary of the method: (§1)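 Glycan array binding is given as a within-array Z-score, which can be read as non-binding when negative. The arrays, 3228 of them, came from the Consortium for Functional Glycomics database and were retained only where the protein sequence was available. Z-scores were averaged across arrays of the same protein sequence at different concentrations or buffers and across linkers.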

[2] = target: GalNAc(b1-4)GlcNAc
Summary of the method: as §1

[3] = target: GalNAc(b1-4)GlcNAc(b1-2)Man
Summary of the method: as §1

[4] = target: Glc(a1-6)Glc(a1-6)Glc(a1-6)Glc
Summary of the method: as §1

[5] = target: GlcA(b1-3)GlcNAc
Summary of the method: as §1

[6] = target: GlcNAc(b1-2)[GlcNAc(b1-4)]Man(a1-3)[GlcNAc(b1-4)][GlcNAc(b1-2)Man(a1-6)]Man(b1-4)GlcNAc(b1-4)GlcNAc
Summary of the method: as §1

[7] = target: GlcNAc(b1-2)[GlcNAc(b1-4)]Man(a1-3)[GlcNAc(b1-4)][GlcNAc(b1-2)[GlcNAc(b1-6)]Man(a1-6)]Man(b1-4)GlcNAc(b1-4)GlcNAc
Summary of the method: as §1

[8] = target: Kdn(a2-3)Gal(b1-4)[Fuc(a1-3)]GlcNAc
Summary of the method: as §1

[9] = target: Man(a1-2)Man(a1-2)Man(a1-3)Man
Summary of the method: as §1

[10] = target: Neu5Ac(a2-3)Gal(b1-3)[Fuc(a1-4)]GlcNAc(b1-3)Gal(b1-4)[Fuc(a1-3)]GlcNAc
Summary of the method: as §1

[11] = target: Neu5Ac(a2-3)Gal(b1-4)GlcNAc(b1-3)GalNAc
Summary of the method: as §1

[12] = target: Neu5Ac(a2-3)Gal(b1-4)[Fuc(a1-3)]GlcNAc(b1-6)[Gal(b1-3)]GalNAc
Summary of the method: as §1

[13] = target: Neu5Ac(a2-3)Gal6S(b1-4)GlcNAc
Summary of the method: as §1

[14] = target: Neu5Ac(a2-6)Gal(b1-4)GlcNAc
Summary of the method: as §1

[15] = target: Neu5Ac(a2-6)Gal(b1-4)GlcNAc(b1-3)Gal(b1-4)GlcNAc(b1-3)Gal(b1-4)GlcNAc(b1-2)Man(a1-3)[Neu5Ac(a2-6)Gal(b1-4)GlcNAc(b1-3)Gal(b1-4)GlcNAc(b1-3)Gal(b1-4)GlcNAc(b1-2)Man(a1-6)]GalNAc
Summary of the method: as §1

[16] = target: Neu5Ac(a2-6)Gal(b1-4)GlcNAc(b1-3)Gal(b1-4)GlcNAc(b1-3)[Neu5Ac(a2-6)Gal(b1-4)GlcNAc(b1-3)Gal(b1-4)GlcNAc(b1-6)]GalNAc
Summary of the method: as §1

[17] = target: Neu5Gc(a2-3)Gal(b1-3)GlcNAc
Summary of the method: as §1

[18] = target: Fuc(a1-2)Gal(b1-3)[Fuc(a1-4)]GlcNAc(b1-3)[Gal(b1-4)GlcNAc(b1-6)]Gal(b1-4)Glc
Summary of the method: as §1

[19] = target: Fuc(a1-2)Gal(b1-4)Glc
Summary of the method: as §1

[20] = target: Fuc(a1-2)Gal(b1-4)[Fuc(a1-3)]GlcNAc(b1-3)GalNAc
Summary of the method: as §1

[21] = target: Fuc(a1-2)[Gal(a1-4)]Gal(b1-4)GlcNAc
Summary of the method: as §1

[22] = target: Fuc(a1-2)[GalNAc(a1-3)]Gal
Summary of the method: as §1

[23] = target: Fuc(a1-3)[Gal(b1-4)]GlcNAc(b1-6)GalNAc
Summary of the method: as §1

[24] = target: Fuc(a1-3)[GalNAc(b1-4)]GlcNAc
Summary of the method: as §1

[25] = target: Gal(a1-3)Fuc(a1-2)Gal(b1-4)GlcNAc(b1-3)[Gal(a1-3)Fuc(a1-2)Gal(b1-4)GlcNAc(b1-6)]GalNAc
Summary of the method: as §1

[26] = target: Gal(a1-3)Gal(b1-3)GlcNAc(b1-2)Man(a1-3)[Gal(a1-3)Gal(b1-3)GlcNAc(b1-2)Man(a1-6)]Man(b1-4)GlcNAc(b1-4)GlcNAc
Summary of the method: as §1

[27] = target: Gal(a1-3)Gal(b1-4)[Fuc(a1-3)]GlcNAc(b1-2)Man(a1-3)[Gal(a1-3)Gal(b1-4)[Fuc(a1-3)]GlcNAc(b1-2)Man(a1-6)]Man(b1-4)GlcNAc(b1-4)GlcNAc
Summary of the method: as §1

[28] = target: Gal(a1-4)Gal(b1-4)Glc
Summary of the method: as §1

[29] = target: Gal(b1-3)GlcNAc(b1-6)Gal(b1-4)GlcNAc
Summary of the method: as §1

[30] = target: Gal(b1-3)[Fuc(a1-4)]GlcNAc(b1-2)Man(a1-3)[Gal(b1-3)[Fuc(a1-4)]GlcNAc(b1-2)Man(a1-6)]Man(b1-4)GlcNAc(b1-4)GlcNAc
Summary of the method: as §1

[31] = target: Gal(b1-4)GlcNAc(b1-2)Man(a1-3)Man(b1-4)GlcNAc(b1-4)GlcNAc
Summary of the method: as §1

[32] = target: Gal(b1-4)GlcNAc(b1-2)Man(a1-3)[Gal(b1-4)GlcNAc(b1-2)Man(a1-6)]Man(b1-4)GlcNAc(b1-4)[Fuc(a1-6)]GlcNAc
Summary of the method: as §1

[33] = target: Gal(b1-4)GlcNAc(b1-2)Man(a1-6)Man(b1-4)GlcNAc(b1-4)GlcNAc
Summary of the method: as §1

[34] = target: Gal(b1-4)GlcNAc(b1-3)[Gal(b1-4)GlcNAc(b1-6)]GalNAc
Summary of the method: as §1

[35] = target: Gal(b1-4)GlcNAc(b1-6)[Gal(b1-3)]GalNAc
Summary of the method: as §1

[36] = target: Gal3S(b1-4)GlcNAc
Summary of the method: as §1

[37] = target: Gal3S(b1-4)[Fuc(a1-3)]Glc
Summary of the method: as §1

[38] = target: Gal3S4S(b1-4)GlcNAc
Summary of the method: as §1

[39] = target: Gal3S6S(b1-4)GlcNAc
Summary of the method: as §1

[40] = target: GalNAc(b1-3)Gal
Summary of the method: as §1

[41] = target: Glc(b1-4)Glc
Summary of the method: as §1

[42] = target: GlcNAc(a1-4)Gal(b1-4)GlcNAc(b1-3)Gal(b1-4)GlcNAc
Summary of the method: as §1

[43] = target: GlcNAc(a1-4)Gal(b1-4)GlcNAc(b1-3)Gal(b1-4)[Fuc(a1-3)]GlcNAc(b1-3)Gal(b1-4)[Fuc(a1-3)]GlcNAc
Summary of the method: as §1

[44] = target: GlcNAc(a1-6)Gal(b1-4)GlcNAc
Summary of the method: as §1

[45] = target: GlcNAc(b1-6)Gal(b1-4)GlcNAc
Summary of the method: as §1

[46] = target: Kdn(a2-3)Gal(b1-3)GalNAc
Summary of the method: as §1

[47] = target: Man(a1-2)Man(a1-3)[Man(a1-2)Man(a1-6)]Man
Summary of the method: as §1

[48] = target: Man(a1-2)Man(a1-3)[Man(a1-2)Man(a1-6)]Man(a1-6)[Man(a1-2)Man(a1-2)Man(a1-3)]Man
Summary of the method: as §1

[49] = target: Man(a1-2)Man(a1-3)[Man(a1-2)Man(a1-6)]Man(a1-6)[Man(a1-2)Man(a1-2)Man(a1-3)]Man(b1-4)GlcNAc(b1-4)GlcNAc
Summary of the method: as §1

[50] = target: Man(a1-2)Man(a1-6)[Man(a1-3)]Man(a1-6)[Man(a1-2)Man(a1-2)Man(a1-3)]Man(b1-4)GlcNAc(b1-4)GlcNAc
Summary of the method: as §1

[51] = target: Neu5Ac(a2-3)Gal(b1-3)[Neu5Ac(a2-6)]GalNAc
Summary of the method: as §1

[52] = target: Neu5Ac(a2-3)Gal(b1-4)GlcNAc(b1-6)[Neu5Ac(a2-3)Gal(b1-3)]GalNAc
Summary of the method: as §1

[53] = target: Neu5Ac(a2-6)Gal(b1-4)Glc
Summary of the method: as §1

[54] = target: Neu5Ac(a2-6)Gal(b1-4)GlcNAc(b1-2)Man(a1-3)[Man(a1-6)]Man(b1-4)GlcNAc(b1-4)GlcNAc
Summary of the method: as §1

B1: CFEM-SCL (Saccharomyces cerevisiae), O13547 (protein)
chain: MRATTLLSSVVSLALLSKEVLATPPACLLACVAQVGKSSSTCDSLNQVTCYCEHENSAVKKCLDSICPNNDADAAYSAFKSSCSEQNASLGD
glycan array binding signal (z-score) [1]: -0.027
glycan array binding signal (z-score) [2]: 0.047
glycan array binding signal (z-score) [3]: -0.281
glycan array binding signal (z-score) [4]: -0.331
glycan array binding signal (z-score) [5]: -0.277
glycan array binding signal (z-score) [6]: -0.326
glycan array binding signal (z-score) [7]: -0.303
glycan array binding signal (z-score) [8]: -0.086
glycan array binding signal (z-score) [9]: 0.113
glycan array binding signal (z-score) [10]: -0.234
glycan array binding signal (z-score) [11]: -0.277
glycan array binding signal (z-score) [12]: 0.813
glycan array binding signal (z-score) [13]: -0.311
glycan array binding signal (z-score) [14]: -0.282
glycan array binding signal (z-score) [15]: 1.21
glycan array binding signal (z-score) [16]: -0.146
glycan array binding signal (z-score) [17]: -0.298

B2: Eosinophil cationic protein (ECP) (Homo sapiens), P12724 (protein)
chain: MVPKLFTSQICLLLLLGLMGVEGSLHARPPQFTRAQWFAIQHISLNPPRCTIAMRAINNYRWRCKNQNTFLRTTFANVVNVCGNQSIRCPHNRTLNNCHRSRFRVPLLHCDLINPGAQNISNCTYADRPGRRFYVVACDNRDPRDSPRYPVVPVHLDTTI
glycan array binding signal (z-score) [18]: -0.315
glycan array binding signal (z-score) [19]: -0.348
glycan array binding signal (z-score) [20]: 2.14
glycan array binding signal (z-score) [21]: -0.421
glycan array binding signal (z-score) [22]: -0.298
glycan array binding signal (z-score) [23]: 2.25
glycan array binding signal (z-score) [24]: -0.183
glycan array binding signal (z-score) [25]: 0.494
glycan array binding signal (z-score) [26]: 1.32
glycan array binding signal (z-score) [27]: 2.23
glycan array binding signal (z-score) [28]: -0.102
glycan array binding signal (z-score) [29]: -0.17
glycan array binding signal (z-score) [30]: 0.007
glycan array binding signal (z-score) [31]: -0.103
glycan array binding signal (z-score) [32]: 0.16
glycan array binding signal (z-score) [33]: -0.08
glycan array binding signal (z-score) [34]: -0.091
glycan array binding signal (z-score) [35]: -0.081
glycan array binding signal (z-score) [36]: 0.818
glycan array binding signal (z-score) [37]: 2.4
glycan array binding signal (z-score) [38]: -0.557
glycan array binding signal (z-score) [39]: 2.7
glycan array binding signal (z-score) [40]: -0.382
glycan array binding signal (z-score) [41]: 0.024
glycan array binding signal (z-score) [42]: 8.33
glycan array binding signal (z-score) [43]: 4.18
glycan array binding signal (z-score) [44]: 3.15
glycan array binding signal (z-score) [45]: 0.126
glycan array binding signal (z-score) [46]: 0.204
glycan array binding signal (z-score) [47]: -0.495
glycan array binding signal (z-score) [48]: -0.174
glycan array binding signal (z-score) [49]: -0.101
glycan array binding signal (z-score) [50]: 0.498
glycan array binding signal (z-score) [51]: -0.097
glycan array binding signal (z-score) [52]: -0.004
glycan array binding signal (z-score) [53]: 0.151
glycan array binding signal (z-score) [54]: -0.018
